# From PubChem BioAssay (NCATS)
# Inconclusive results are not listed. Active and inactive are the calls of the source. Unless noted, calls follow the shape of the dose curve; as a rule, active = well fitted curve in either direction with a large enough effect (not every such curve was filed as active); inconclusive = small, poorly fitted or top-dose-only effect, or another doubt; inactive = flat fitted curve, though single readings scatter.
# Columns and labels:
# [1] = biological target: Lysosomal acid glucosylceramidase (Homo sapiens) (UniProt P04062); experiment: Glucocerebrosidase-p2 (AID 348; in the data active = potency below about 10 µM; also: potency is read from the fitted curve at half-maximal effect); settings: purified GBA, blue fluorogenic substrate, 40 min
# How it was run: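 Normal human glucocerebrosidase (0.2 nM) with blue fluorogenic substrate (80 uM final) in citrate/phosphate pH 5.9 with 10mM sodium taurocholate, 0.01% tween-20; 40 min RT, NaOH/glycine stop; fluorescence Ex 365/Em 440; AC50 from a titration from 0.6 nM upwards.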
# [2] = AP1 Signaling Pathway (AID 357); settings: ME-180 AP-1-bla reporter, EGF-induced, beta-lactamase ratio, 5 h; at 7.69 µM (top of the series) unless noted; also: % is scaled to controls: 0 for no effect and ±100 for the full control effect
# How it was run: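 In this screen, ME-180 cells in Opti-MEM with 0.5% dialyzed FBS received EC50 EGF and compound titrations for 5 h. AP-1 reporter beta-lactamase was detected via CCF4 ratio, giving AC50 for positive and negative modulators.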
# [3] = biological target: Cytochrome P450 1A2 (Homo sapiens) (UniProt P05177); experiment: p450-cyp1a2 (AID 410; calls by dose curve; also: potency is read from the fitted curve at half-maximal effect;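 as to activity change, negative = inhibition: -100% = full effect of reference inhibitor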); settings: recombinant CYP1A2, luciferin-ME demethylation, luminescence; series mostly up to 57 µM
# How it was run: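 Luminescent demethylation readout: Luciferin-ME (100uM, equal to Km) turned over by 20nM CYP1A2 for 60 min at room temperature after NADPH regeneration addition, following 10 min compound preincubation. Normalization used 57 uM furafylline as full inhibition.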
# [4] = NFAT Signaling Pathway (AID 444); settings: Jurkat NFAT-bla M1, carbachol, beta-lactamase ratio, 5 h; at 7.69 µM (top of the series) unless noted;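 also: carbachol stimulus at about its EC50 of 1 µM final; % is scaled to controls: 0 for no effect and ±100 for the full control effect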
# How it was run: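 Jurkat cells with NFAT-driven β-lactamase reporter and co-expressed M1 receptor, stimulated with carbachol (final 1 uM, ~EC50), compound titration, 5 h at 37 °C. CCF4 loaded 1 h at RT; 460/530 nm ratio gave %activity and AC50.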
# [5] = Stat Signaling Pathway (AID 446); settings: ME-180 SIE beta-lactamase reporter, IL-6 stimulated, 5 h; at 7.69 µM (top of the series) unless noted;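 also: ME-180 cervical cancer cells given 40 pM IL-6 alongside compound; SIE-controlled beta-lactamase reporter measured as 460/530 nm FRET emission ratio; % is scaled to controls: 0 for no effect and ±100 for the full control effect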
# How it was run: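 Normalization used AC90 stimulation (300 pM IL-6) and AC90 inhibition (125 nM pan-JAK inhibitor at 40 pM IL-6). The underlying signal is SIE-driven beta-lactamase in ME-180 cells after 5 h IL-6 exposure with compound.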
# [6] = biological target: Glucocorticoid receptor (Homo sapiens) (UniProt P04150); experiment: GR-GFP Redistribution (AID 450;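 active = compounds whose dose series gives a full or clear partial fitted curve of increased nuclear translocation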; also: potency is read from the fitted curve at half-maximal effect); settings: U2OS GR-GFP nuclear translocation, laser cytometry, 2 h
# [7] = biological target: Mitogen-activated protein kinase 10 (Mus musculus) (UniProt Q61831); experiment: JNK3 AlphaScreen Assay (AID 530); settings: JNK3 lysate, c-Jun phosphorylation; series mostly up to 57.1 µM;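 also: kinase came from lysate of stimulated human HepG2 cells; signal reports phosphorylation of biotinylated GST-cJun 1-79 at Ser73 with 10 µM ATP; % is scaled to controls: 0 for no effect and ±100 for the full control effect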
# How it was run: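 Activity was read by AlphaScreen after JNK3-containing HepG2 lysate (cytokine pre-activated) phosphorylated biotinylated GST-cJun with 10 uM ATP at room temperature. Phospho-Ser73 cJun antibody with Protein-A acceptor beads provided detection.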
# [8] = biological target: Cytochrome P450 3A4 (Homo sapiens) (UniProt P08684); experiment: qHTS Assay for Activators of Cytochrome P450 3A4 (AID 885; active = well fitted curve in the direction sought with a large enough effect; an effect the other way counts as inactive or inconclusive; also: nearly all actives have a fitted effect of over 65% in size); settings: recombinant CYP3A4, Luciferin-PPXE luminescence, 60 min; series mostly up to 57.1 µM
# How it was run: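 Human CYP3A4 dealkylates Luciferin-PPXE to luciferin, which luciferase detection converts to light. Substrate was at its KM (25uM), buffer 200mM KPO4, reaction 60 min at RT.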
# [9] = biological target: Cytochrome P450 2D6 (Homo sapiens) (UniProt P10635); experiment: qHTS Assay for Inhibitors and Substrates of Cytochrome P450 2D6 (AID 891; active = well fitted curve in the direction sought with a large enough effect; an effect the other way counts as inactive or inconclusive; also: potency is read from the fitted curve at half-maximal effect; nearly all actives have a fitted effect of over 60% in size); settings: recombinant CYP2D6, luciferin-ME EGE luminescence; series mostly up to 57.1 µM
# How it was run: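 Luminescent read-out of luciferin formed by 5 nM human CYP2D6 demethylating 30 uM Luciferin-ME EGE (Km level) over 60 min at room temperature after NADPH regeneration addition. Data normalized to full inhibition by 1.43 uM quinidine.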
# [10] = Confirmation and Secondary Assay for Modulators of Hemoglobin Beta Chain Splicing at IVS2 654 locus (AID 910; active = well fitted curve in the direction sought with a large enough effect; an effect the other way counts as inactive or inconclusive;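 also: HeLa cells stably carrying EGFP split by mutant beta-globin IVS2-654 intron; % of control where 0% means no effect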); settings: HeLa EGFP-654 splicing reporter, GFP fluorescence, 48 h; series mostly up to 38.3 µM
# How it was run: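 HeLa cells stably expressing EGFP interrupted by β-globin IVS2-654 intron, seeded overnight in Opti-MEM/2% FCS, then treated 2 days at 37 °C. Restored splicing read as total peak GFP intensity per well by laser scanning cytometry (488 nm excitation, 500–520 nm emission); 500 nM antisense PNA as control.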
# [11] = Confirmation and Secondary Assay for Modulators of Hemoglobin Beta Chain Splicing at IVS2 705 locus (AID 930; active = well fitted curve in the direction sought with a large enough effect; an effect the other way counts as inactive or inconclusive;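 also: HeLa cells stably expressing the EGFP-705 splicing reporter; GFP fluorescence per well restored by corrected splicing of the IVS2-705 intron in EGFP; % of control where 0% means no effect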); settings: HeLa EGFP-705 splicing reporter, GFP fluorescence, 48 h; series mostly up to 38.3 µM
# How it was run: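 HeLa EGFP-705 reporter; 500 cells/well, o/n 37C 5% CO2; cpd 2 d; 488 ex/500-520 em laser scan; total peak GFP intensity/well. Ref: 500 nM […] antisense PNA.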
# [12] = qHTS Assay for Lipid Storage Modulators (AID 1519; calls by dose curve); settings: Drosophila S3 cells, BODIPY lipid droplet/cell ratio, laser cytometry, cells loaded with oleic acid; for activity change, negative = inhibition: at 57.5 µM (top of the series)
# How it was run: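 Cells seeded at 5,000 per well were treated with compounds over a concentration series and loaded with oleic acid (400 uM, as added). Lipid droplet fluorescence (488 nm excitation, 500-530 nm channel) was read by laser-scanning cytometry and normalized to 20 uM Triacsin C.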
# [13] = biological target: Ubiquitin carboxyl-terminal hydrolase 1 (Homo sapiens) (UniProt O94782); experiment: Inhibitors of USP1/UAF1: Pilot qHTS (AID 504865; active = well fitted curve in the direction sought with a large enough effect; an effect the other way counts as inactive or inconclusive;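 also: rhodamine fluorescence freed from ubiquitin-rhodamine substrate followed over time; top concentration of the series differs between compounds; % is scaled to controls: 0 for no effect and ±100 for the full control effect; nearly all actives have a fitted effect of over 35% in size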); settings: purified USP1/UAF1, Ub-rhodamine cleavage fluorescence; series mostly up to 54.9 µM
# How it was run: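 Enzyme-free wells gave the negative control, while test wells held 1nM USP1/UAF1 preincubated with compound for 15 min at room temperature. Ub-Rho at 150nM final started the reaction, and fluorescence at 480/540 nm was recorded kinetically.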
# [14] = Primary qHTS for small molecule stabilizers of the endoplasmic reticulum resident proteome: Secreted ER Calcium Modulated Protein (SERCaMP) assay (AID 1508630; active = well fitted curve in the direction sought with a large enough effect; an effect the other way counts as inactive or inconclusive; also: % is scaled to controls: 0 for no effect and ±100 for the full control effect); settings: SH-SY5Y GLuc-SERCaMP (Gaussia luciferase released on ER calcium loss) secretion, thapsigargin, luminescence; series mostly up to 38.4 µM
# How it was run: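 The SH-SY5Y reporter protocol was run at 3 concentrations up to 38.3 uM (primary) or 11 concentrations (follow-up): 16 h compound, 100 nM thapsigargin for 4 h, then extracellular luciferase luminescence.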
# [15] = biological target: Glucocorticoid receptor (Homo sapiens) (UniProt P04150); experiment: GR-EFC Redistribution (AID 451; calls by dose curve; also: potency is read from the fitted curve at half-maximal effect); settings: CHO-K1 GR-EFC translocation, beta-gal luminescence, 2 h
# How it was run: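 CHO-K1 cells expressing nuclear EA and GR-ED fragments of b-gal; compounds titrated up to 46 uM final, 2 h at 37 C. GR nuclear translocation read as complemented b-gal luminescence after 1 h RT detection.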
# [16] = biological target: 3',5'-cyclic-AMP phosphodiesterase 4B (Homo sapiens) (UniProt Q07343); experiment: qHTS Assay for Inhibitors of PDE-IV (AID 607; active = well fitted activation curve with a large enough effect in the main read-out, with a control signal flat, not every such curve was filed as active; also: % of control where 0% means no effect); settings: HEK293 ACTOne CNG channel cells, membrane potential fluorescence; series mostly up to 22.9 µM
# How it was run: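 HEK293 ACTOne cells with CNG channel (1000/well), endogenous PDE4; membrane potential dye, compounds up to 22.9 uM final. Fluorescence Ex 535/Em 590; RO 20-1724 (100 uM final) as reference.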
# [17] = qHTS Assay for Identification of Small Molecule Agonists for Hypoxia Response Element Signaling Pathway (AID 914; active = well fitted activation curve with a large enough effect in the signal ratio, with a control signal flat, not every such curve was filed as active; the % refers to the signal ratio; also: % of control where 0% means no effect); settings: ME-180 (cervical carcinoma) HRE-bla reporter, beta-lactamase ratio, CoCl2, 17 h; activation: stronger effect = higher value
# How it was run: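 Read-out: CCF4 FRET ratio of 460nm to 530nm emission (excitation 405nm) after 2.5 hours at room temperature, taken from HRE-bla ME-180 cells that had been exposed to compound and EC50 CoCl2 for 17 hours.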
# [18] = biological target: Cytochrome P450 2C9 (Homo sapiens) (UniProt P11712); experiment: qHTS Assay for Inhibitors and Substrates of Cytochrome P450 2C9 (AID 883; active = well fitted curve in the direction sought with a large enough effect; an effect the other way counts as inactive or inconclusive; also: potency is read from the fitted curve at half-maximal effect; nearly all actives have a fitted effect of over 60% in size); settings: recombinant CYP2C9, luciferin-H luminescence, 60 min; series mostly up to 57.1 µM
# How it was run: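 Human CYP2C9 (10nM) with Luciferin-H at 100uM (its KM) in 25mM KPO4; compound preincubated 10 min at 37C, then NADPH regeneration for 60 min at 37C. Luciferin read by luminescence after detection reagent; normalized to 57uM sulphaphenazole as full inhibition.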
# [19] = biological target: Cytochrome P450 3A4 (Homo sapiens) (UniProt P08684); experiment: qHTS Assay for Inhibitors and Substrates of Cytochrome P450 3A4 (AID 884; active = well fitted curve in the direction sought with a large enough effect; an effect the other way counts as inactive or inconclusive; also: potency is read from the fitted curve at half-maximal effect; nearly all actives have a fitted effect of over 50% in size); settings: recombinant CYP3A4, Luciferin-PPXE luminescence; series mostly up to 57.1 µM
# How it was run: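 Luminescent readout of luciferin produced by CYP3A4 (20 nM) dealkylation of Luciferin-PPXE, 25 uM (its KM). NADPH-driven reaction ran 60 min at RT after 10 min compound preincubation; data scaled to 57 uM ketoconazole as 100% inhibition.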
# [20] = measured here: cell count channel max response
# [21] = measured here: lipid channel max response
# Glucocorticoid receptor (Homo sapiens), sequence (P04150 whole entry, looked up, the tested form may be a part): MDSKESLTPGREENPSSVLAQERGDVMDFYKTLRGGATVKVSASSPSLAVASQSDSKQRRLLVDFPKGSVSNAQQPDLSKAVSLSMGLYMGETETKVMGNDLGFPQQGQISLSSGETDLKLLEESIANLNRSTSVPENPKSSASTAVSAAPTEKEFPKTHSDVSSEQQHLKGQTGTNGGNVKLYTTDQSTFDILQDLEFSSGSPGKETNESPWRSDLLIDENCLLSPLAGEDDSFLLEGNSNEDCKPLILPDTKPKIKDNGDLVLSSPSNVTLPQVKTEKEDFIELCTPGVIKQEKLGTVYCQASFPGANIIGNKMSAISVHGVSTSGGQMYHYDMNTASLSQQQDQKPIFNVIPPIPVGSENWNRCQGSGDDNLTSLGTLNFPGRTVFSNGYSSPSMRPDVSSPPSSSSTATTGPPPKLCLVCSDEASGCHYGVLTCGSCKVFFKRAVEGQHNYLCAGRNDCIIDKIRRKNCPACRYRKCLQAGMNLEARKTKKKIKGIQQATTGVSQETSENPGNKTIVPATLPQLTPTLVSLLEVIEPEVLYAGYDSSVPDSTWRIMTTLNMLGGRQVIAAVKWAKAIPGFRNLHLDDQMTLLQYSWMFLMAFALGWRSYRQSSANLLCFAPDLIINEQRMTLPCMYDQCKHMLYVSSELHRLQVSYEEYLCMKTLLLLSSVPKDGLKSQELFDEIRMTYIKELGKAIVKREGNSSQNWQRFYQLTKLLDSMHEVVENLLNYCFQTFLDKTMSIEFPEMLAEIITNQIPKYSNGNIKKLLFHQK
# Lysosomal acid glucosylceramidase (Homo sapiens), sequence (P04062 whole entry, looked up): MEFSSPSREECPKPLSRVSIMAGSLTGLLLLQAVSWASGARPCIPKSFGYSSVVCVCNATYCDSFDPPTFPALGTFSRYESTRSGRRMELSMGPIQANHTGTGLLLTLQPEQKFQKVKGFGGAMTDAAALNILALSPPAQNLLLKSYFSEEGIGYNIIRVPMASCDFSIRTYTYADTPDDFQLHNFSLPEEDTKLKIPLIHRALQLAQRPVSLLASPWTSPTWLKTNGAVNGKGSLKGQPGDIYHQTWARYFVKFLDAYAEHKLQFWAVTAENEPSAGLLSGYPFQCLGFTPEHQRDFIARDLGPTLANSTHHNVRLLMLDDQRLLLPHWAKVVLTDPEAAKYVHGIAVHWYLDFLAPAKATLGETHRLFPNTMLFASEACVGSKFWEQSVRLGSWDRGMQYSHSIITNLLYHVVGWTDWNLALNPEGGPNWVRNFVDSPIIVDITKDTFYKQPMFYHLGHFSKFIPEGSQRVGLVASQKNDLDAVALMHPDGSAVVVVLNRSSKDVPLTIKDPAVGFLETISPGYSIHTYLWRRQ
# Cytochrome P450 3A4 (Homo sapiens), sequence (P08684 whole entry, looked up): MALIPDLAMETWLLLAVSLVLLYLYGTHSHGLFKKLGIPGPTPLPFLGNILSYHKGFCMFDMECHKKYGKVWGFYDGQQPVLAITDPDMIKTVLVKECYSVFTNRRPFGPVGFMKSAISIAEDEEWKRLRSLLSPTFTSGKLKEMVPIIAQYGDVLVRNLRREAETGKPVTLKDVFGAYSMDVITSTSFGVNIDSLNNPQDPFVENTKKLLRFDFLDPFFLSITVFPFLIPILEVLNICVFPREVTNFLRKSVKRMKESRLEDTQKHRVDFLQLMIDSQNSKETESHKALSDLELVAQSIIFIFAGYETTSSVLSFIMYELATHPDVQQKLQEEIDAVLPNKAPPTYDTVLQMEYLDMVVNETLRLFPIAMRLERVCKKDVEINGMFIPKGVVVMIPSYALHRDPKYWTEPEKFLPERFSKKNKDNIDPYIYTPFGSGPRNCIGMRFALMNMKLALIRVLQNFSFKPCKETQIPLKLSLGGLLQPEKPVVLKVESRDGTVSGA
# Cytochrome P450 1A2 (Homo sapiens), sequence (P05177 whole entry, looked up): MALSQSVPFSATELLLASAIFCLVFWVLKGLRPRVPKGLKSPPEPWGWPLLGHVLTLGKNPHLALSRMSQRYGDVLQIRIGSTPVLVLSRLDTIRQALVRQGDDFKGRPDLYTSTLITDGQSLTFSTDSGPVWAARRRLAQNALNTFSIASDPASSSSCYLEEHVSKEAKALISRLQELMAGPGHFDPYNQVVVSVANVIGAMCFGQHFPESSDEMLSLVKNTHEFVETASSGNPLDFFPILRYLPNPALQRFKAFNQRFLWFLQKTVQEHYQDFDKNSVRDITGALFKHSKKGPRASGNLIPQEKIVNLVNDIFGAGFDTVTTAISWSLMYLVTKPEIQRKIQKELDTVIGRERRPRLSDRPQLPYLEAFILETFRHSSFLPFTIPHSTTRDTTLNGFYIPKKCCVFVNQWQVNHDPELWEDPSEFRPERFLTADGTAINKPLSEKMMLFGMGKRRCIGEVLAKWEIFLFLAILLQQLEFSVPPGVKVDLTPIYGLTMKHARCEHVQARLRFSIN
# 3',5'-cyclic-AMP phosphodiesterase 4B (Homo sapiens), sequence (Q07343 whole entry, looked up): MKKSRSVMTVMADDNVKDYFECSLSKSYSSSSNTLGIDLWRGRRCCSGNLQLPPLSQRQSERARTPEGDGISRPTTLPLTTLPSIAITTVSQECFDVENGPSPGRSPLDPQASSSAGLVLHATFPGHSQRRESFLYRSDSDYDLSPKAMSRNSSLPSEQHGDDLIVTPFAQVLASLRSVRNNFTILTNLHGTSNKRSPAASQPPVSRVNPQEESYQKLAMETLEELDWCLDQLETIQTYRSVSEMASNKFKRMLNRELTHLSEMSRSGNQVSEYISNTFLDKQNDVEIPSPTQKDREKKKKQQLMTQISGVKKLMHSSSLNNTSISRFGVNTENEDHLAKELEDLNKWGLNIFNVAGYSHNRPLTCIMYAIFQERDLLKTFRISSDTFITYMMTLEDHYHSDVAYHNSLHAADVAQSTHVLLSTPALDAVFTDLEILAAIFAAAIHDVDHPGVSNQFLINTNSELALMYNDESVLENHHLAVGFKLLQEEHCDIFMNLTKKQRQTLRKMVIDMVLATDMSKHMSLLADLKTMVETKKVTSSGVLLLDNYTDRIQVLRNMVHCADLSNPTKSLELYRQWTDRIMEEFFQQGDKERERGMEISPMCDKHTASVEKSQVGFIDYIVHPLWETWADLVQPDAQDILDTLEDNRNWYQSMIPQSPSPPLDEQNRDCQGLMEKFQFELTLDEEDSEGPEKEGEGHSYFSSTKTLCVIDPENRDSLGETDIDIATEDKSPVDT
# Ubiquitin carboxyl-terminal hydrolase 1 (Homo sapiens), sequence (O94782 whole entry, looked up): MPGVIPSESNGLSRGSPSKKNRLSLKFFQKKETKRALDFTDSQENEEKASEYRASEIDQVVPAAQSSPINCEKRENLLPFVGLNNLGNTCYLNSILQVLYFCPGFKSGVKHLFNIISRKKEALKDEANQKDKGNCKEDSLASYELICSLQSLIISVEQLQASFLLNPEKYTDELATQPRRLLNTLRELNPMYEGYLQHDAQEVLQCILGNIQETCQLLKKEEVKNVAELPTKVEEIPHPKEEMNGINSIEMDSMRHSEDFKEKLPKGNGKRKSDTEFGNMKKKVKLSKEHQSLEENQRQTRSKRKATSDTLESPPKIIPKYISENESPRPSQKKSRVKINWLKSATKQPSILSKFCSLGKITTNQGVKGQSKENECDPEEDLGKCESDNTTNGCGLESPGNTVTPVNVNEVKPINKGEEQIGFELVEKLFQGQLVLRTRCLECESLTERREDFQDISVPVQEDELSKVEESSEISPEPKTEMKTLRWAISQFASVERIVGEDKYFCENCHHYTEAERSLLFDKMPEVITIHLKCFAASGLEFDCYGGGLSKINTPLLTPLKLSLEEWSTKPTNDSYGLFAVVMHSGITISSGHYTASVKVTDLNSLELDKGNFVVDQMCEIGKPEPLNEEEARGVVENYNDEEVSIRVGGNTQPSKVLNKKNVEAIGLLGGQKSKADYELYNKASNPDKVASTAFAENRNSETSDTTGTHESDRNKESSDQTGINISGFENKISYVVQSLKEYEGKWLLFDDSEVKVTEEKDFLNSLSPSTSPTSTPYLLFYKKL
# Cytochrome P450 2D6 (Homo sapiens), sequence (P10635 whole entry, looked up): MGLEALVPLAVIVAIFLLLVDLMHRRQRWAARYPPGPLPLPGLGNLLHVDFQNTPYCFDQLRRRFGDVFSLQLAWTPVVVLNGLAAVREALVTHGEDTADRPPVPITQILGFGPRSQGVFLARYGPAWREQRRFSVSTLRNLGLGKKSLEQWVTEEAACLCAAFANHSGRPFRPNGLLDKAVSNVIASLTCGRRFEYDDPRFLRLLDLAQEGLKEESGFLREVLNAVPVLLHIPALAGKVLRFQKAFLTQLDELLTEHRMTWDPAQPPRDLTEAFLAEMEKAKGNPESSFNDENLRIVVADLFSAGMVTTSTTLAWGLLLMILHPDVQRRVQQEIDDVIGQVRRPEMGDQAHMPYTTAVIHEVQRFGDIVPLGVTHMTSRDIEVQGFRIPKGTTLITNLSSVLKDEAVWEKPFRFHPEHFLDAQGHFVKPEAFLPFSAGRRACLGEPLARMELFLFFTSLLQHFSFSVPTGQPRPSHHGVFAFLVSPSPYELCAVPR
# Cytochrome P450 2C9 (Homo sapiens), sequence (P11712 whole entry, looked up): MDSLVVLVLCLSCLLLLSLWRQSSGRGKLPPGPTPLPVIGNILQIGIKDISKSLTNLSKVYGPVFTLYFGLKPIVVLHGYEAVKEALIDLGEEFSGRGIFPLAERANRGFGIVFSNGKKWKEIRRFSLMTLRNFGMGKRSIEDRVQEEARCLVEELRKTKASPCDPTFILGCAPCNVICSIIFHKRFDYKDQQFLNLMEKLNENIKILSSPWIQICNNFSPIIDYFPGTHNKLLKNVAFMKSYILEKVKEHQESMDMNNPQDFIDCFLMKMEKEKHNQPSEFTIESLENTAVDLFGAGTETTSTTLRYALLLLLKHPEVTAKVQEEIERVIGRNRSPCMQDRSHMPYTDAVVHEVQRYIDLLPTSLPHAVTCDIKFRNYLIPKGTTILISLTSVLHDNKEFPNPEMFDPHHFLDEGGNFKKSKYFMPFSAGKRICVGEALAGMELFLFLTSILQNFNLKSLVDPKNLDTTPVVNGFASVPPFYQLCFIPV
structure (smiles),measurement,setting,value
CN(C)Cc1ccccc1-c1nc(N2CCOCC2)c2ccccc2n1,Potency,[1],> 11.4 µM (inactive)
same,"activity change, negative = inhibition",[2],25.9% (inactive)
same,Potency,[3],20 µM (active)
same,"activity change, negative = inhibition",[4],-1.63% (inactive)
same,"activity, negative = inhibition",[5],27.7% (inactive)
same,Potency,[6],> 46 µM (inactive)
same,outcome,[7],inactive
same,Potency,[8],inactive
same,Potency,[9],7.94 µM (active)
same,outcome,[10],inactive
same,outcome,[11],inactive
same,"activity change, negative = inhibition",[12],5.13% (inactive)
same,max response,[12]; [20],11.7%
same,max response,[12]; [21],18.4%
same,Potency,[13],inactive
same,Potency,[14],inactive
CC(=O)NCCNc1nc(-c2ccccc2Cl)nc2ccccc12,Potency,[1],> 11.4 µM (inactive)
same,"activity change, negative = inhibition",[2],22.6% (inactive)
same,Potency,[3],7.94 µM (active)
same,"activity change, negative = inhibition",[4],-5.34% (inactive)
same,"activity, negative = inhibition",[5],-10.3% (inactive)
same,Potency,[6],> 46 µM (inactive)
same,Potency,[15],> 46 µM (inactive)
same,outcome,[7],inactive
same,Potency,[16],inactive
same,Potency,[8],inactive
same,outcome,[10],inactive
same,activation,[17],19.9% (inactive)
same,outcome,[11],inactive
same,"activity change, negative = inhibition",[12],8.12% (inactive)
same,max response,[12]; [20],11.5%
same,max response,[12]; [21],20.7%
same,Potency,[14],inactive
N#Cc1cccc(-c2cc(NCc3ccccc3)ncn2)c1,Potency,[1],> 11.4 µM (inactive)
same,"activity change, negative = inhibition",[2],-7.27% (inactive)
same,Potency,[3],1 µM (active)
same,"activity change, negative = inhibition",[4],17.5% (inactive)
same,"activity, negative = inhibition",[5],4.28% (inactive)
same,Potency,[15],> 46 µM (inactive)
same,outcome,[7],inactive
same,"activity change, negative = inhibition",[12],6.18% (inactive)
same,max response,[12]; [20],26.4%
same,max response,[12]; [21],32.1%
same,Potency,[13],inactive
same,Potency,[14],inactive
CS(=O)(=O)Nc1cccc(-c2cncnc2NCc2cccs2)c1,Potency,[1],> 11.4 µM (inactive)
same,"activity change, negative = inhibition",[2],5.06% (inactive)
same,Potency,[3],15.8 µM (active)
same,"activity change, negative = inhibition",[4],2.17% (inactive)
same,"activity, negative = inhibition",[5],12.4% (inactive)
same,Potency,[15],> 46 µM (inactive)
same,outcome,[7],inactive
same,Potency,[16],inactive
same,Potency,[18],0.126 µM (active)
same,Potency,[19],0.398 µM (active)
same,Potency,[8],inactive
same,outcome,[10],inactive
same,outcome,[11],inactive
same,"activity change, negative = inhibition",[12],4.63% (inactive)
same,max response,[12]; [20],8.3%
same,max response,[12]; [21],16.7%
same,Potency,[13],inactive
same,Potency,[14],inactive
Cc1nc2cnc(N3CCOCC3)nc2n(CCC#N)c1=O,Potency,[1],> 11.4 µM (inactive)
same,"activity change, negative = inhibition",[2],2.45% (inactive)
same,Potency,[3],12.6 µM (active)
same,"activity change, negative = inhibition",[4],-9.52% (inactive)
same,"activity, negative = inhibition",[5],21.2% (inactive)
same,Potency,[15],> 46 µM (inactive)
same,outcome,[7],inactive
same,"activity change, negative = inhibition",[12],5.38% (inactive)
same,max response,[12]; [20],1.22%
same,max response,[12]; [21],11.9%
same,Potency,[14],inactive
COCC(=O)N1CCC[C@@]2(CCN(c3ncccn3)C2)C1,Potency,[1],> 11.4 µM (inactive)
same,"activity change, negative = inhibition",[2],-8.65% (inactive)
same,Potency,[3],inactive
same,"activity change, negative = inhibition",[4],-4.08% (inactive)
same,"activity, negative = inhibition",[5],-2.01% (inactive)
same,Potency,[15],> 46 µM (inactive)
same,outcome,[7],inactive
same,Potency,[16],inactive
same,"activity change, negative = inhibition",[12],-2.11% (inactive)
same,max response,[12]; [20],19.1%
same,max response,[12]; [21],20.3%
same,Potency,[14],inactive
